# Compound activity as filed in PubChem.
# Cav32 inh = human Cav3.2 channel inhibition, primary screen | O95180 | Cav3.2-expressing cells, Fluo-4 calcium fluorescence FDSS; hits give low values | B-score at 10 µM | 4% of 100,000 active | AID 449739;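 active = single-dose well whose peak fluorescence ratio is a statistical outlier from its plate by either plate-standardised score or position-corrected B-score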
# Target sequence (O95180 whole entry, looked up): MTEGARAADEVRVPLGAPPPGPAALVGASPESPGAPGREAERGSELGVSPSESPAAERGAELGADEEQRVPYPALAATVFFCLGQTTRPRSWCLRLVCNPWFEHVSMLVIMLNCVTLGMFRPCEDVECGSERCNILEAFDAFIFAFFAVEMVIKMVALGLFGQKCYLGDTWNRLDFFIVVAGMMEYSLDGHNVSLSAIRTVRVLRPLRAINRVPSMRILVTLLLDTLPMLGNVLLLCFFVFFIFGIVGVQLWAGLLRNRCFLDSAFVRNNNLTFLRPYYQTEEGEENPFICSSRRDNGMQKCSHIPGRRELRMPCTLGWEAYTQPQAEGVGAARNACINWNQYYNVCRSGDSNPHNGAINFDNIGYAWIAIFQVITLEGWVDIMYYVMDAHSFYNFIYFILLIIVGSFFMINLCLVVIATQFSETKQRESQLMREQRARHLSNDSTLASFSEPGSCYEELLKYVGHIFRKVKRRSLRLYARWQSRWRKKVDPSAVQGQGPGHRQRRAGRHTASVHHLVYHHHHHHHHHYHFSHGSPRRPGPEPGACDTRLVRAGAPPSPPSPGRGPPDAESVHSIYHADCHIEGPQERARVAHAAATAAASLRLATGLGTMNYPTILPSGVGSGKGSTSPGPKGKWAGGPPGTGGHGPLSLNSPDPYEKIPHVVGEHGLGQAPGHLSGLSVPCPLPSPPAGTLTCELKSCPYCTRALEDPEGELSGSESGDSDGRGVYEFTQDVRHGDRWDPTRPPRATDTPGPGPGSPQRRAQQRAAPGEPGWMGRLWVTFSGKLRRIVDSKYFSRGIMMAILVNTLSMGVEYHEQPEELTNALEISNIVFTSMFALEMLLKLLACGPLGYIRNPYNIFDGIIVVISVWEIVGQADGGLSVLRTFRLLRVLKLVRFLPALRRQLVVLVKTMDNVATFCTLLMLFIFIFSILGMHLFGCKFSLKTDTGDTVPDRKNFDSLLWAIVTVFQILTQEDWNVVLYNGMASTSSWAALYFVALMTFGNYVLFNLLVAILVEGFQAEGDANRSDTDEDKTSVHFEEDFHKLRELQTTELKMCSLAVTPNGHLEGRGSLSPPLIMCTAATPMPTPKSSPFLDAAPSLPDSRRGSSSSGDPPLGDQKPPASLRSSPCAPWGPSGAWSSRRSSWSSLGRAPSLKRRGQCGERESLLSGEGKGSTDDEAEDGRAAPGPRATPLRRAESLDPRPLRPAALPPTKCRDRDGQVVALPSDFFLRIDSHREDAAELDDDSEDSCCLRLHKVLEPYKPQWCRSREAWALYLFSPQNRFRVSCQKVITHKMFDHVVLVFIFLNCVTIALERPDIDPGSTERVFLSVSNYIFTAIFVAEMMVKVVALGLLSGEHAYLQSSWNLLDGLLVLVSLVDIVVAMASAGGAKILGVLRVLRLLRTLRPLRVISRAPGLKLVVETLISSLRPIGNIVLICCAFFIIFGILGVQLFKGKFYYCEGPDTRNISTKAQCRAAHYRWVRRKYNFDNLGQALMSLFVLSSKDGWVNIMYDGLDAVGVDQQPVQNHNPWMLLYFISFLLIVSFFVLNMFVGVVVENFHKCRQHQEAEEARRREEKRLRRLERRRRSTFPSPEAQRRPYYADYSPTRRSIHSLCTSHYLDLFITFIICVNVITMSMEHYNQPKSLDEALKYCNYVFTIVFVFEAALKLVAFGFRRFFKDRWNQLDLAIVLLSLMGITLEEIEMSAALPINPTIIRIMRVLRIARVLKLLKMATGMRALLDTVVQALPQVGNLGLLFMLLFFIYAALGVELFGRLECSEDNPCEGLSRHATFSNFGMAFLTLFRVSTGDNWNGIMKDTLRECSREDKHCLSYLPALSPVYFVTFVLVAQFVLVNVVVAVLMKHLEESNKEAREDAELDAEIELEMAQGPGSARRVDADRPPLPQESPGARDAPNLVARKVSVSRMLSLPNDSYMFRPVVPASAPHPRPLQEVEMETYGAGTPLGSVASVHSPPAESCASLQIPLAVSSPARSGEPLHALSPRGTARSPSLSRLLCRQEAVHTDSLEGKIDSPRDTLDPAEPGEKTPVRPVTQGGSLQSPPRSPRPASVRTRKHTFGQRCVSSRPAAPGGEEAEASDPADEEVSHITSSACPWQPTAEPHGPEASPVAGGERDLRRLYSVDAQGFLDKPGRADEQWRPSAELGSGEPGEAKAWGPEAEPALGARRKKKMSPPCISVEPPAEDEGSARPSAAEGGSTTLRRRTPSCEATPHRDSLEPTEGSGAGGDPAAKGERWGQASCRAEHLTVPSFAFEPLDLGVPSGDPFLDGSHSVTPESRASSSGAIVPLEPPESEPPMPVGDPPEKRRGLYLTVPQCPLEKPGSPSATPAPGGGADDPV
# CYP2C9 activ = increases human cytochrome P450 2C9 activity; P11712; recombinant CYP2C9, luciferin-H conversion, luminescence; hits give high values; factor 1 = untreated enzyme, 0 = blocked; activation factor at 5 µM; 1.4% of 96,000 active; AID 1024;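 active = activation factor of 2 or more for CYP2C9 at a 5 µM dose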
# CYP2C9 inh = inhibitors of human CYP2C9. CYP2C9 Supersomes, luciferin-H conversion, luminescence. 20% of 96,000 active. inhibition, % at 5 µM. P11712;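 active = blocking of liver enzyme CYP2C9 beyond about 50% at 5 µM, limit read from the data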
# CYP2C19 act = increases human CYP2C19 enzyme activity. recombinant CYP2C19, luciferin-H EGE luminescence; hits give high values; 0 = fully inhibited enzyme, 1 = untreated enzyme. activation factor at 5 µM. P33261. 96,000 tested, under 10 active;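 active = activation factor of at least 2 at 5 µM in the primary screen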
# CYP2C19 inhib = blocks human cytochrome P450 2C19 | inhibition, % at 5 µM | 21% of 96,000 active | P33261 | CYP2C19 Supersomes, luciferin-H EGE luminescence, 30 min;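 active = CYP2C19 inhibition above a set limit at 5 µM in the primary screen, cut at about 50% in these data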
# Numbers stand for hits; – = inactive; · = not tested or not shown. Shown are actives, neighbours in structure and some others; about 27% of the full set was active somewhere.
SMILES,Cav32 inh,CYP2C9 activ,CYP2C9 inh,CYP2C19 act,CYP2C19 inhib
CCCCCCOc1ccc(CN2CCN(CC)CC2)cc1,–,–,–,–,–
CC(C)OC(=O)c1c(N)n(CC2CCCO2)c2nc3ccccc3nc12 (configuration not stated),–,–,–,–,–
CCC(C)C12CN3CCN(CC(C)(C3)C1=O)C2 (configuration not stated),–,–,76.8,–,76.2
COc1cccc(N2CCN(Cc3ccc(Cl)cc3)CC2)c1,–,–,72.1,–,87.6
C[C@H]1CCCC(=O)CCC/C=C/c2cc(O)cc(O)c2C(=O)O1,–,–,89.5,–,87.9
Cc1cc(OCC(=O)NC2CCS(=O)(=O)C2)c2c3c(c(=O)oc2c1)CCC3 (configuration not stated),–,–,–,–,–
COc1ccc(C2C(C(=O)N3CCC4(CC3)OCCO4)CC(=O)N2c2ccc(OC)cc2)cc1 (configuration not stated),–,–,–,–,61.2
COc1ccccc1N1C(=O)NC(=O)C(CCc2ccncc2)(CCc2ccncc2)C1=O,–,–,69,–,91
Clc1cnc(Oc2ccc(Oc3ncc(Cl)cc3Cl)cc2)c(Cl)c1,–,–,–,–,–
Cc1ccsc1-c1nc(CSCC(=O)N2CCC3(CC2)OCCO3)c(C)o1,–,–,–,–,67
OC(c1ccccc1)(c1ccccc1)C1CCNCC1,-5,–,60,–,–
O=c1cccc2n1CC1CC2CN(Cc2c(F)cccc2Cl)C1 (configuration not stated),–,–,55,–,99
Cc1cccnc1NC1=NCC(C)S1 (configuration not stated),–,–,–,–,–
COc1ccc2c(c1)c(C(=O)O)c(C)n2C(C)C,–,·,·,·,·
COCCCn1c(N)c(C(=O)NCCC(C)C)c2nc3ccccc3nc21,–,–,–,–,–
CCCCC1(CCCC)C(=O)NC(=Nc2cccc(C)c2)NC1=O,–,–,60.3,–,61.1
O=C(c1cc2ccccc2oc1=O)N1CCC2(CC1)OCCO2,–,–,–,–,–
C=C1[C@H]2C[C@H]3[C@H]4N5C[C@]6(C)CCC[C@]47[C@H]([C@H]2O)[C@]3(C[C@]5(O)[C@H]67)[C@@H]1O,–,·,·,·,·
C=C1C(O)(c2ccccc2)C2CC[N+]1(C)CC2 (configuration not stated),–,–,–,–,–
CCOc1ccccc1N1C(=O)NC(=O)C(CCc2ccncc2)(CCc2ccncc2)C1=O,–,·,·,·,·
CC(=O)Nc1cc(C(=O)N2CCC3(CC2)OCCO3)ccc1S(=O)(=O)c1ccc(C)cc1,–,–,–,–,–
CC(C)[C@H]1C(=O)O[C@H](C(C)C)C(=O)N(C)[C@@H](C(C)C)C(=O)O[C@H](C(C)C)C(=O)N(C)[C@@H](C(C)C)C(=O)O[C@H](C(C)C)C(=O)N1C,-3.9,·,·,·,·
COC(=O)C1=CO[C@@H](C)[C@@H]2CN(CCc3c[nH]c4ccccc34)CC[C@H]12,–,·,·,·,·
COC(=O)C1=C(c2ccccc2)C[C@@H]2CC[C@H]1N2C(=O)N1CCCC1,–,·,·,·,·
COc1cc([C@@H]2c3cc4c(cc3[C@@H](OC)[C@H]3COC(=O)[C@H]23)OCO4)cc(OC)c1O,–,·,·,·,·
SMILES,Cav32 inh,CYP2C9 activ,CYP2C9 inh,CYP2C19 act,CYP2C19 inhib
Nc1c(C(=O)NCc2ccco2)c2nc3ccccc3nc2n1CCN1CCOCC1,·,–,61,–,–
O=c1cccc2n1CC1CC2CN(Cc2cccc(Cl)c2Cl)C1 (configuration not stated),–,–,–,–,88
CCC(CC)C(=O)NC1CCSC1=O (configuration not stated),–,–,–,–,–
O=C(O)C(Cl)(Cl)Cl,–,·,·,·,·
Cc1cc(OCC(=O)OC(C)C)c2c3c(c(=O)oc2c1)CCCC3,–,–,–,–,–
CC12CN3CCN(C1)CC(C)(C3)C2=NO,–,–,–,–,–
CCOC(=O)C(C)Oc1cc(C)cc2oc(=O)c3c(c12)CCCC3 (configuration not stated),–,–,78,–,–
CNP(=S)(NC)OCCOc1ccc(OC)cc1,–,–,–,–,84
CC(C)C1(C)N=C(c2ncccc2C(=O)O)NC1=O (configuration not stated),–,–,–,–,–
CCCOP(=O)(O)c1c([N+](=O)[O-])cc(C(F)(F)F)cc1[N+](=O)[O-] (tested in a mixture with another compound),–,–,–,–,–
O=c1c2ccccc2nc(-c2ccoc2)n1-c1ccccc1,–,–,–,–,–
O=C1CN=C(c2cccs2)c2c(sc3c2CCCC3)N1,–,–,–,–,–
CCCCCCn1c(N)c(C(=O)NCCN2CCOCC2)c2nc3ccccc3nc21,–,–,–,–,54
COc1ccc(C2SCC(=O)Nc3c2c(C)nn3-c2ccccc2)cc1 (configuration not stated),–,–,52,–,–
O=C1C2CCCN2C(c2ccccc2)N1c1ccccn1 (configuration not stated),–,–,–,–,–
CCOC(=O)c1c(C)[nH]c(C(=O)C(Cc2ccccc2)N(C)C)c1C (configuration not stated),·,–,84,–,–
CCn1c(O)c(C=Nc2ccc(N3CCOCC3)cc2)c(=O)n(CC)c1=S,-4.48,–,–,–,–
OC(COCc1ccc(Cl)cc1)CN1CC=C(c2ccccc2)CC1 (configuration not stated),-6.6,–,–,–,–
COc1ccc(CNCC(=O)N2CCC3(CC2)OCCO3)cc1,–,–,–,–,–
COc1ccc(CCNC(=O)c2c(N)n(CCN3CCOCC3)c3nc4ccccc4nc23)cc1OC,–,–,83,–,54
COc1ccc(C(=O)C2(C)N(O)C(C)C(c3cccs3)=[N+]2[O-])cc1 (configuration not stated),–,–,–,–,–
COc1ccc(OCC(=O)N2CCN(C(C)C)CC2)cc1,–,·,·,·,·
CC(=O)Nc1ccc(OC(=O)N(C)c2ccccc2)cc1,–,–,–,–,–
CCOC(=O)c1cc(C)n(CCc2cnc[nH]2)c1C,–,–,99,–,100
CCCC1(CCC)C(=O)NC(=NCc2ccccc2)NC1=O,·,–,–,–,–
Cc1cccn2c(=O)c3c(nc12)N1CCC(Cc2ccccc2)CC1C1(C3)C(=O)N(C)C(=O)N(C)C1=O (configuration not stated),–,–,91,–,–
COc1cccc(N2CCN(Cc3cccc(Cl)c3)CC2)c1,–,–,79.3,–,94.8
COC(=O)c1c(C)[nH]c(C(=O)C(Cc2ccccc2)N(C)C)c1C (configuration not stated),–,–,92,–,92
CN(C)P(=O)(C(Cl)=C(N1CCCCC1)N1CCCCC1)N(C)C,–,–,–,–,68.6
